DT40 TDP1 no CPT = qHTS for Inhibitors of human tyrosyl-DNA phosphodiesterase 1 (TDP1): qHTS in cells in absence of CPT. DT40 Tdp1-/- hTDP1 cells, no CPT, ATP luminescence, 48 h. Potency, µM (highest dose often 46.2 µM), inactives show at the highest dose activity change, negative = growth inhibition, actives largely listed as inhibitors. AID 686978, 2013. 420,000 tested, 15% active; further: potency means the concentration at half of the fitted maximal effect; nearly all actives have a fitted effect of over 55% in size
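Chicken DT40 Tdp1-/- cells stably complemented with human TDP1 were seeded at 400 cells/well with DMSO in place of 20 nM camptothecin. After compound pinning, cells grew at least 48 hr at 37 °C; viability read by CellTiter-Glo luminescence.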
IL1B secr inh = inflammasome signaling inhibition, IL-1 beta readout; THP-1 LPS/ATP IL-1B secretion, AlphaLISA, 16 h; hits give low values; activity change, % at 57.5 µM; 360,000 tested, 4.7% active; AID 743279; in the data active means activity change below about -50%; inconclusive means mostly about -30% to -49%
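THP-1 cells pretreated 1 hr with compounds (up to 57.5 uM final), then stimulated with LPS (250 ng/mL final) plus ATP (1.25 mM final); secreted IL-1B measured by AlphaLISA after 16 hr, decreased signal indicating inhibition.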
ALOX12 inh = blocks human arachidonate 12S-lipoxygenase; 580,000 tested, 1.1% active; purified 12hLO, xylenol orange hydroperoxide absorbance; P18054; AID 1671190; Potency, µM (titrated, usually from 108 µM), for the others: top-dose activity change, negative = inhibition, actives largely listed as inhibitors; further: potency means the concentration at half of the fitted maximal effect
Target sequence (P18054 whole entry, looked up): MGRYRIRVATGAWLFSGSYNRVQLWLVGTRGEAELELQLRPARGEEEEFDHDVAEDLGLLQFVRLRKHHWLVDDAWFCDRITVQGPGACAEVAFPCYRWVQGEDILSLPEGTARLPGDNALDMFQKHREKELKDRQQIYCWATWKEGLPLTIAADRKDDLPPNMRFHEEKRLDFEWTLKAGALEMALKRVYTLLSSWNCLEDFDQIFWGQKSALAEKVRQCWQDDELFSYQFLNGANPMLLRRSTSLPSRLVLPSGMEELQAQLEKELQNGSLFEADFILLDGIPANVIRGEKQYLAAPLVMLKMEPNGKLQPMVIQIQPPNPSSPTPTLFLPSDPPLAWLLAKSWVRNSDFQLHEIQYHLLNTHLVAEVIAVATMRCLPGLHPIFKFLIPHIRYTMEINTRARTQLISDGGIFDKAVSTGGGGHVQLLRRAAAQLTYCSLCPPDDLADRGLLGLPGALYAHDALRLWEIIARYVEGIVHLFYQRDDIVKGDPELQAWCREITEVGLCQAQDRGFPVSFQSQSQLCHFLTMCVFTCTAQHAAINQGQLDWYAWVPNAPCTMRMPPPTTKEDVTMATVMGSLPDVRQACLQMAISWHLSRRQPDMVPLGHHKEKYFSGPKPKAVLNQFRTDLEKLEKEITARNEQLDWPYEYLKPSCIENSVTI
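Purified human 12hLO (150 nM final) in 25 mM Hepes, 0.01% Triton X-100, pH 7.0 was preincubated 15 min at room temperature with compound. Then 40 uM arachidonic acid was added, 30 min. Hydroperoxide was read by Fe-XO absorbance ratio 573/405 nm.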
HT1080 IDH1KD tx = kills HT-1080 cells with IDH1 knockdown; HT-1080 IDH1 knockdown viability, ATP luminescence, 48 h; Potency, µM (highest dose often 46.1 µM), inactives show at the top dose activity, negative = toxicity, actives largely listed as cytotoxic; 360,000 tested, 2% active;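 further: potency means the concentration at half of the fitted maximal effect; 0% = DMSO wells and -100% = cell-free medium wells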
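Using the IDH1-knockdown HT-1080 line run in the same batch and compound series as the NT line, viability after 48 h at 37 °C was determined by CellTiter-Glo luminescence and expressed as % activity.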
DT40 TDP1 CPT = DT40-hTDP1 cell growth loss with CPT; 420,000 tested, 12% active; Potency, µM (titrated, usually from 46.2 µM), for the others: at the highest dose activity change, negative = growth inhibition, actives largely listed as inhibitors; AID 686979; chicken DT40 Tdp1-/-;hTDP1 cells + 20 nM CPT, ATP luminescence, 48 h; further: potency means the concentration at half of the fitted maximal effect; nearly all actives have a fitted effect of over 55% in size
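Chicken DT40 Tdp1-/- cells stably complemented with human TDP1 were seeded at 400 cells/well in medium containing 20 nM camptothecin, exposed to pin-transferred compounds, and grown at 37 °C for at least 48 hr. Viability was read as ATP luminescence.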
HT1080NT lethal = kills 2HG-producing HT-1080-NT fibrosarcoma cells | HT-1080-NT fibrosarcoma viability, CellTiter-Glo ATP luminescence, 48 h | 360,000 tested, 1.6% active | AID 686970 | Potency, µM (doses to about 46.1 µM), for the others: at the top dose activity, negative = less viability, usual class: cytotoxic;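 further: NT is the 2HG producing partner of a matched IDH1 knockdown line; potency means the concentration at half of the fitted maximal effect; 0% = DMSO-treated cells and -100% = media-only wells without cells; nearly all actives have a fitted effect of over 55% in size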
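A 48-hour cytotoxicity screen used HT-1080-NT cells plated 2 hours before compound delivery. ATP-based CellTiter-Glo luminescence measured viability, normalized to DMSO and no-cell controls.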
The depositor's hits bear a star; ? = inconclusive; nt = no result given; ! = not active in a repeat; [ ] = dose if it differs, or a comment. This is one part of a sample in which hits are shown more often than they occur. Unless noted, the call rests on the fitted dose curve; in most records, active means well fitted curve in the direction sought with a large enough effect; inconclusive means small, poorly fitted or top-dose-only effect, or another doubt; inactive means no such curve, though single readings can be large; an effect the other way counts as inactive or inconclusive. Unless noted, on the % scale 0 is the no-effect control and ±100 the full control effect.

SMILES	DT40 TDP1 no CPT	IL1B secr inh	ALOX12 inh	HT1080 IDH1KD tx	DT40 TDP1 CPT	HT1080NT lethal
CCOc1ccc(-c2cc(C(=O)NCCCn3ccnc3)c3cc(Br)ccc3n2)cc1	10µM*	-99*	?	?	12µM*	?
COc1ccccc1NS(=O)(=O)c1cc(NC(=S)Nc2cc(C)cc(C)c2)ccc1Cl	5.2µM*	?	?	10%	12µM*	11%
O=C(NC1CCCC1)c1ccc2c(Cl)c3c(nc2c1)CCCC3	nt	nt	-7%	nt	nt	nt
CCc1ccc(NC(=O)Cn2c(=O)n(-c3ccc(OC)cc3)c(=O)c3ccc(C(=O)NCc4ccc(C)cc4)cc32)cc1	7.3µM*	nt	?	nt	10µM*	nt
COc1ccccc1NC(=O)c1cc(C)oc1C	-12%	-13	-2%	4%	7%	?
CCOC(=O)c1ccc(NC(=O)CCc2c(C)nn(-c3ccc(N4CCCCC4)nn3)c2C)cc1	nt	nt	-8%	nt	nt	nt
Cc1ccccc1C(=O)NC1CCCCN(C)C1=O (stereo unspecified)	nt	nt	-3%	nt	nt	nt
O=C(CN(CC(=O)Nc1ccc(Br)cc1)CC(=O)Nc1ccc(Br)cc1)Nc1ccc(Br)cc1	nt	nt	11µM*	nt	nt	nt
COc1ccc(CNC(=O)c2cnn(-c3ccc(C)cc3)c2C2CCN(C(=O)OC(C)(C)C)CC2)cc1	21µM*	nt	-27%	nt	9.2µM*	nt
Cc1noc(C)c1S(=O)(=O)N1CC(N(C)Cc2cccnc2)C1	nt	nt	40%	nt	nt	nt
O=c1[nH]c(/C(=N\O)c2ccccc2)no1	15µM*	-17	64%	-4%	?	-6%
COc1ccc(CCNc2cc(C)nc3c(-c4ccc(Cl)cc4)cnn23)cc1OC	16µM*	-15	-9%	-28%	21µM*	?
C=C(C)CN(CC)C(=O)c1ccsc1	nt	nt	1%	nt	nt	nt
C=C/C(C)=C/CC1C(=C)CCC2C(C)(C(=O)O)CCCC12C (stereo unspecified)	4%	9	-19%	4%	5%	-4%
CCc1ccc(-c2cc(C(F)(F)F)n3nc(C(=O)Nc4cnn(Cc5ccc(C)cc5)c4)cc3n2)s1	5µM*	-27	nt	3.2µM*	5µM*	?
Cc1cc(C)n(CCC(=O)N2C[C@@H](CO)[C@H](c3ccccn3)C2)n1	nt	nt	59%	nt	nt	nt
Cn1c(-c2ccccc2)cnc1NCc1cc2c(cc1[N+](=O)[O-])OCO2	?	-22	-17%	-15%	-14%	0%
Oc1ccc(C[C@H]2CN([C@@H](Cc3ccccc3)CN3CCCC3CN3C(=S)NC[C@@H]3Cc3ccccc3)C(=S)N2CC2CCCCC2)cc1 (stereo partly specified)	16µM*	11	0%	-15%	?	-20%
Cc1cc(=O)n2cn[nH]c2n1	2%	14	-20%	5%	22%	7%
Cc1ccc(SCc2nc(N)nc(Nc3ccccc3C)n2)cc1C	?	17	-9%	-14%	?	-10%
Cc1ccc(-n2ncc3c(=O)n(CC(=O)NCc4ccco4)cnc32)cc1C	6.5µM*	21	-6%	?	10µM*	?
COc1ccccc1NC(=O)c1ccccc1C(=O)Nc1ccccc1OC	?	-67*	11%	-3%	?	-5%
c1cncc(-c2nc3cc4ccccc4cc3[nH]2)c1	?	-84*	12%	-16%	?	-28%
CCCCN(C)S(=O)(=O)c1cc(-c2nn(C)c(=O)c3ccccc23)ccc1C	nt	nt	24%	nt	nt	nt
O=C(Cn1c(=O)oc2cc(S(=O)(=O)N3CCCC3)ccc21)NCc1ccccn1	-26%	1	14%	7%	1%	4%
SMILES	DT40 TDP1 no CPT	IL1B secr inh	ALOX12 inh	HT1080 IDH1KD tx	DT40 TDP1 CPT	HT1080NT lethal
Cc1cc(C(=O)NCCc2csc(-c3cccnc3)n2)cc(S(N)(=O)=O)c1C	nt	nt	76%	nt	nt	nt
Cc1ccccc1NC(=O)COc1ccc(Br)cc1CNCCCO	-10%	-13	-2%	0%	-2%	0%
Cc1c(C(=O)Nc2cccc3cccnc23)cccc1[N+](=O)[O-]	nt	nt	44%	nt	nt	nt
O=C(c1ccc(S(=O)(=O)NCc2ccco2)cc1)N1CCCC1	-1%	-6	0%	-1%	-19%	9%
CCc1ccc(CN(C)C(=O)c2cc(COc3cc(C)c(Cl)c(C)c3)on2)nc1	?	0	-14%	?	16µM*	?
S=C(Nc1ccccc1)Nc1nc2ccccc2n1CCOc1ccccc1	16µM*	-106*	?	?	18µM*	?
CC1=NNC(=O)/C1=C\c1cn(-c2ccccc2)nc1-c1cccs1	2.6µM*	-96*	?	8.2µM*	2.6µM*	8.2µM*
CCCCCC(=O)N1C[C@H](n2cc(C3CC3)nn2)[C@@H](O)C[C@@H]1c1ccc(Cl)cc1	13µM*	-8	35%	3%	?	2%
COc1cccc(-c2ncc3ccccc3c2COC(=O)N2CCCCC2)c1	16µM*	-1	-12%	-7%	?	2%
Cc1ccc(-c2cc(C(=O)N3CCC(c4cc(CC(=O)O)[nH]n4)CC3)n[nH]2)o1	nt	nt	27%	nt	nt	nt
C/C(=N\NC(N)=S)C1=CCC2C3CC[C@H]4CC(O)CC[C@]4(C)C3CC[C@]12C (stereo partly specified)	5.2µM*	-52*	-16%	-4%	18µM*	-22%
CCOc1ccc(OCC)c(NC(=O)CN2CCN(C(=O)c3ccco3)CC2)c1	?	-17	0%[57.4 µM]	0%	?	3%
Cc1nc2[nH]c(=O)n(O)c(=O)c2s1	26µM*	18	-3%	11%	?	-11%
COc1ccc(C)cc1-n1nnnc1SCC(=O)Nc1ccc(N2CCCC2=O)cc1	nt	nt	-23%	nt	nt	nt
COc1ccc2oc(-c3ccc(NC(=O)CC45CC6CC(CC(C6)C4)C5)cc3)nc2c1	nt	nt	-17%	nt	nt	nt
CCc1nc2c(OCc3ccccc3C)cccn2c1N(C)C(=O)c1ccc(C)cc1	16µM*	-6	-4%	-7%	18µM*	-21%
CC1(Oc2cccc(F)c2)CCN(Cc2ccc(-c3ccccc3)o2)C1 (stereo unspecified)	?	0	?	3%	23µM*	2%
O=C(NCc1ccc(Cl)cc1)N(Cc1ccco1)Cc1cccs1	nt	nt	-2%	nt	nt	nt
CC(=O)N1c2ccc(S(=O)(=O)N3CCC(C(=O)Nc4ccc(C)cn4)CC3)cc2CC1C (stereo unspecified)	?	-19	?	-9%	?	-5%
CN1CCN(S(=O)(=O)c2ccc(SCCOc3ccc(Cl)cc3)nc2)CC1	16µM*	?	-20%	-1%	-89%	2%
Cc1ccccc1NC(=O)c1cccc(C(F)(F)F)c1	-23%	-3	-13%	11%	-28%	12%
CCN(c1ccccc1)S(=O)(=O)Cc1ccccc1Cl	nt	nt	2%	nt	nt	nt
COc1ccccc1Cn1cc(C(=O)c2ccc(C)cc2)c(=O)c2cc(C)ccc21	7.3µM*	nt	-16%	nt	5.2µM*	nt
COC(=O)c1[nH]c2cccc(OC)c2c1NC(=O)CN1CCN(c2cccc(OC)c2)C(C)C1 (stereo unspecified)	15µM*	-1	?	-17%	?	-27%
COc1nc(C)c(C(=O)N2C[C@H](CO)C[C@H](CN3CCCC3)C2)s1	nt	nt	32%	nt	nt	nt
